Data from PubChem BioAssay (Tox21).
Active and inactive are the calls of the source. Calls follow the shape of the dose curve; as a rule, active = well fitted curve in the direction sought with a large enough effect in the repeat runs; inconclusive = weak or mixed curves; inactive = flat fitted curve, though single readings scatter.

assay: qHTS assay to test for compound auto fluorescence at 460 nm (blue) in HEK293 cell free culture (AID 720681); details: cell-free medium, autofluorescence 405/460 nm (blue); series mostly up to 91.3 µM
Description: U.S. Tox21 Program National Center for Advancing Translational Sciences [NCATS] NIH Chemical Genomics Center [NCGC] U.S. Environmental Protection Agency [EPA] National Institutes of Environmental Health Sciences [NIEHS] National Toxicology Program [NTP] U.S. Food and Drug Administration [FDA] Tox21 Assay Overview: Compound auto fluorescence often interferes with screening of the compound library against various biological targets and signaling pathways. Some of these compounds may have fluorophoric properties. Such properties may interfere with the assay outputs resulting in false positives and/or negatives. To decrease such complications and ensure the compound activities are relevant in terms of biological response, the Tox21 10K compound library was screened for auto fluorescence. From the fluorophores used as reporter signals in our screening assays, the auto fluorescence equivalencies of compounds against three fluorophores have been evaluated: Triamterene, Fluorescein and Rose Bengal sodium for blue, green and red fluorescence, respectively. The fluorescence intensities were measured using Excitation/Emission wavelengths at 405/460nm, 485/535nm and 540/590nm for blue, green and red labels, respectively. This assay includes the blue fluorescence data.
Tox21 Assay Protocol Summary: 5 uL of culture medium (DMEM containing 10% FBS) per well was dispensed into black wall/clear bottom 1536-well plates using a Multidrop Combi Dispenser (ThermoFisher Scientific, Waltham, MA). After 23 nL compound or DMSO vehicle was transferred into assay plate by a pintool work station (Kalypsys, San Diego, CA), fluorescence intensities in the assay plates were measured by an Envision (PerkinElmer, Shelton, CT) plate reader using three labels for measuring blue, green and red fluorescence at […] 460, 535 and 590nm respectively.

SMILES | outcome
COC(=O)c1ccccc1N | inactive
CN1C(=O)CN=C(c2ccccc2)c2cc(Cl)ccc21 | inactive
Cn1cc(-c2ccccc2)c(=O)c(-c2cccc(C(F)(F)F)c2)c1 | inactive
Cc1cccc([N+](=O)[O-])c1 | inactive
c1cc2c3c(cccc3c1)CC2 | inactive
O=c1n(Cl)c(=O)n(Cl)c(=O)n1Cl | inactive
Cc1cc(-c2cc(C)c(N)c(C)c2)cc(C)c1N | inactive
CC(C)(C)OOC(=O)c1ccccc1 | inactive
C1CN2CCN1CC2 | inactive
CCCCCOC(=O)c1ccccc1C(=O)OCCCCC | inactive
COC(=O)c1ccccc1C(=O)OC | inactive
Nc1ccc(Cc2ccc(N)cc2)cc1 | inactive
CN=C=S | inactive
c1ccc2c(c1)Oc1ccccc1O2 | inactive
CC(C)C#N | inactive
O=NN1CCCCCCC1 | inactive
CCC[N+](=O)[O-] | inactive
CON(C)C(=O)Nc1ccc(Cl)c(Cl)c1 | inactive
CCCCCCCCCl | inactive
COC(=O)NC(=S)Nc1ccccc1NC(=S)NC(=O)OC | inactive

SMILES | outcome
NCC(O)c1ccc(O)cc1 (stereo not given) | inactive
Cc1ccc([N+](=O)[O-])cc1C | inactive
CC1C=[C-]C=C1.[C-]#[O+].[C-]#[O+].[C-]#[O+].[Mn] | inactive
CCC12COCN1COC2 | inactive
ClCCBr | inactive
CCOP(=S)(OCC)Oc1cnc2ccccc2n1 | inactive
CC(Br)C(=O)O (stereo not given) | inactive
O=S(=O)(c1ccc(O)cc1)c1ccc(O)cc1 | inactive
COc1ccc2c3c1O[C@H]1[C@@H](O)C=C[C@H]4[C@@H](C2)N(C)CC[C@@]341 | inactive
[O-][Cl+2]([O-])O | inactive
Clc1ccc(Cl)cc1 | inactive
CC(C)(C)C(O)(CCc1ccc(Cl)cc1)Cn1cncn1 (stereo not given) | inactive
CN(N=O)c1ccccc1 | inactive
O=c1[nH]c(=O)[nH]c(=O)[nH]1 | inactive
COC(=O)NS(=O)(=O)c1ccc(N)cc1 | inactive
CC(C)N1C(=O)c2ccccc2NS1(=O)=O | inactive
C1CC2OC2CC1C1CO1 (stereo not given) | inactive
ClCc1cccnc1 | inactive
CNC(=O)Oc1ccccc1OC(C)C | inactive
CCNc1nc(NC(C)C)nc(SC)n1 | inactive
